The list is not random: actives were taken first. Their share in the collection is about 4.8%.
hgDAF12 agonist: hgDAF-12 agonism, primary luciferase screen. HEK293 GAL4-hgDAF12 UAS-luciferase reporter, agonist luminescence; normalized to butyrate control. activation, % at 6.8 µM. 1.8% of 370,000 active. AID 687014;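 active means activation above a cutoff set at the mean of all screened compounds plus 3 SD, cut at about 10% in these data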;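 further: 0% = DMSO wells and 100% = sodium butyrate wells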
hcDAF-12 act: activators of H. contortus DAF-12 nuclear receptor | HEK293 hcDAF-12 lit1-tk-luc reporter, luminescence; 0% DMSO, 100% Δ7-dafachronic acid | activation, % at 6.8 µM | 1.4% of 370,000 active;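 active means activation above the mean of all tested compounds plus 3 SD, cut at about 5.5% in these data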;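 further: 100% = response to 3 µM Δ7-dafachronic acid high control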
SMARCA2 activ: increases SMARCA2 function in MMTV reporter cells; MG213 cells, MMTV-luciferase reporter, dexamethasone, overnight; activation, % at 9.1 µM; 1% of 370,000 active; in the data active means activation above about 7.8%;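 further: 0% = vehicle wells and 100% = reference activator wells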
DAX1 inh-1: DAX1 (NR0B1) inhibition, primary screen | HEK293T StAR-luciferase reporter, SF-1/DAX-1 repression relief | inhibition, % at 6.8 µM | 1.1% of 370,000 active;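 active means inhibition above the mean over all tested compounds plus 3 SD, cut at about 3.6% in these data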;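 further: 0% = DAX-1 cells with DMSO and 100% = cells lacking DAX-1 with DMSO; higher inhibition means more luminescence from relief of DAX-1 repression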
DAX1 inh-2: NR0B1 (DAX1) inhibition; P51843; HEK293 Gal4-DAX1 luciferase reporter, luminescence; inhibition, % at 6.75 µM; 0.99% of 340,000 active; AID 504766;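 active means inhibition above the mean over all tested compounds plus 3 SD, cut at about 4.2% in these data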;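 further: 0% = DAX1-transfected cells with DMSO and 100% = empty-vector control cells with DMSO; inhibition shows as a rise in luminescence from relieved DAX1 repression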
ssDAF-12 act: S. stercoralis DAF-12 activation, primary screen; 1% of 370,000 active; AID 652126; HEK293 ssDAF-12/GRIP1 lit1-tk-luc reporter, luminescence; % of 3 µM dafachronic acid response; activation, % at 6.8 µM;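 active means activation above the mean over all tested compounds plus 3 SD, cut at about 0.9% in these data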;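 further: 0% = DMSO-only wells and 100% = 3 µM delta7-dafachronic acid wells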
LXR ag: activates human LXR-beta, counter-screen for hcDAF-12 agonists. shares compounds with hcDAF-12 act. HEK293 Gal4-LXR tk-luc reporter, luminescence, 24 h; normalized: DMSO 0%, positive control 100%. activation, % at 6.8 µM. 3,400 tested, under 10 active;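 active means mean percent activation of the reporter above a cutoff set as the average over tested compounds plus their standard deviation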
Target sequence (P55055 whole entry, looked up, the tested form may be a part): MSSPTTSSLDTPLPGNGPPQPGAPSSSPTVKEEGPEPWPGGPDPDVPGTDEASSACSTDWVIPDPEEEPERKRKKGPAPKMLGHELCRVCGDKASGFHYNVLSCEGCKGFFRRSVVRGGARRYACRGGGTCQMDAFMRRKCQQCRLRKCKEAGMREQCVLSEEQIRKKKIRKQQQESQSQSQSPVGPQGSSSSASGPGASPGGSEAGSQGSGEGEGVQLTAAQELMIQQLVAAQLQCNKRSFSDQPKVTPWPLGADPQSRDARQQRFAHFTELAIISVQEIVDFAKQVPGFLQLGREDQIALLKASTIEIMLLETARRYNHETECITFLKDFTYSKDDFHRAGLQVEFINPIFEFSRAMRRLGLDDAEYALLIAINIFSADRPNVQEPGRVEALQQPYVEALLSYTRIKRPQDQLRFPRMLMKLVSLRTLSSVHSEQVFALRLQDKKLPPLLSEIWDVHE
hcDAF12 conf: hcDAF-12 agonism, confirmation assay. shares compounds with hcDAF-12 act. HEK293 hcDAF-12 lit1-tk-luc reporter, luminescence; % of Δ7-dafachronic acid response. activation, % at 6.8 µM. 61% of 3,400 active;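 active means mean activation across triplicate tests above the threshold derived from the earlier primary screen, cut at about 5.5% in these data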;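 further: 0% = DMSO only wells and 100% = 3 µM Δ7-dafachronic acid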
Numbers without * were called inactive; x = not tested or not shown.

SMILES	hgDAF12 agonist	hcDAF-12 act	SMARCA2 activ	DAX1 inh-1	DAX1 inh-2	ssDAF-12 act	LXR ag	hcDAF12 conf
CCOC(=O)[C@H]1[C@H]2COc3ccc(C)cc3[C@@H]2N2C(=O)CN(Cc3ccco3)C(=O)[C@@]12C	2.2	-1.6	-0.6	-0.2	-0.7	-1.2	x	x
Clc1ccc2nc(-c3ccc(Br)s3)cn2c1	11.2*	14.9*	4.0	3.5	-2.1	1.0*	1.4	18.8*
Cc1cc(C)cc(NC(=S)Nc2ccccn2)c1	4.1	7.5*	2.4	0.5	0.0	0.7	0.1	3.7
Cc1noc(C(=O)Nc2ccc3c(c2)OCO3)c1Cl	7.9	6.7*	1.5	2.8	2.0	0.7	0.3	5.5
O=C(OCc1cn(Cc2c(F)cccc2F)nn1)N1CCCC1	-1.1	-3.0	-1.7	-0.4	x	-0.9	x	x
COc1ccc2oc(=O)c(/C(C)=N/Nc3nc(-c4cc(C)ccc4C)cs3)cc2c1	-0.8	6.7*	-3.2	-0.6	0.2	-1.1	-0.2	-0.1
Cc1cc(C(=O)Nc2cccc([N+](=O)[O-])c2C)cs1	-1.9	0.7	-0.2	-0.4	0.0	-0.5	x	x
O=C(NC1CCCCC1)C(c1ccccn1)N(C(=O)c1csnn1)c1ccccc1 (stereo not given)	-0.4	-0.3	-3.4	0.2	-0.7	-1.2	x	x
CN1CCN(C(=O)CNC(=O)c2cccs2)CC1	2.9	7.8*	-0.5	0.5	2.9	0.1	-0.2	1.1
Cc1cc(C)n2nc(Nc3ccccc3)cc2n1	1.6	7.2*	-0.2	1.3	0.9	0.4	0.3	10.9*
O=C(Nc1cccnc1)Nc1ccc2c(c1)OCO2	7.8	5.4	0.4	1.0	0.9	-0.2	x	x
N#Cc1ccc(/C=C2\CC3(OC(=O)C4CCCCC4)CCCN2C3)cc1 (stereo not given)	-1.0	-2.9	-3.2	0.9	x	-1.0	x	x
COCCCNC(=O)C[C@H]1C[C@@]2(C(=O)OC)C(=C[C@H](COCc3ccccc3)O[C@@H]2C)N(Cc2ccccc2)C1=O	1.7	-0.4	3.7	0.7	x	-1.5	x	x
COC(=O)[C@H](CCSC)NC(=O)Cn1cnc2c(SC)nc(N)nc21	-1.1	-0.7	-0.1	0.3	-0.2	-0.7	x	x
Cc1sc2c(c1C)CN(C(C)(C)C)CN2C(=O)c1ccccc1	8.9	6.8*	3.5	1.5	0.6	0.8	0.1	6.4*
N#C/C(=C\c1cn(-c2ccccc2)nc1-c1cc2ccccc2o1)c1nc2ccccc2[nH]1	6.5	6.6*	1.8	1.2	1.5	-0.3	-0.1	0.6
CC(C)c1ccc(/C=N/NC(=O)c2ccccn2)cc1	9.7	8.3*	5.5	3.2	-0.8	1.0*	1.5	10.2*
O=C(O)c1cc(N/N=C/c2cccc3ccccc23)ccc1Cl	1.3	8.4*	4.1	0.5	2.1	-0.5	1.0	8.2*
c1ccc2c(c1)Nc1nccnc1S2	7.4	7.7*	0.6	1.7	-0.9	0.5	0.3	7.5*
N#CCc1nc(CSc2nc3ccccc3o2)cs1	8.2	-1.2	3.5	1.2	1.9	-0.5	x	x
CC(=O)/C=C/c1ccc2ccccc2n1	1.8	8.2*	2.7	-1.9	-1.4	-1.0	0.0	0.6
O=c1cc(CN2CCN(c3cccc(C(F)(F)F)c3)CC2)nc2sccn12	1.1	1.4	-4.2	-0.5	x	-1.2	x	x
COc1ccc(-c2nnc(SCC#N)o2)cc1	-1.3	-2.2	-0.9	0.8	2.4	-1.4	x	x
COc1ccc(C(=O)NCC(=O)N2CCNC(=O)C2)cc1OC	0.8	1.0	0.5	-0.3	0.9	-1.1	x	x
OC(c1ccc(F)c(F)c1)c1nc(-c2ccc3c(c2)OCO3)cs1 (stereo not given)	4.4	-0.1	2.1	-0.2	x	-1.6	x	x
SMILES	hgDAF12 agonist	hcDAF-12 act	SMARCA2 activ	DAX1 inh-1	DAX1 inh-2	ssDAF-12 act	LXR ag	hcDAF12 conf
C=CCNC(=S)Nc1c(C(=O)OC)[nH]c2cc(OC)ccc12	7.3	9.7*	4.4	0.8	1.1	0.6	0.5	7.5*
CCOC(=O)CN1C(=O)S/C(=C/c2ccc(C)o2)C1=O	3.7	-1.9	-2.0	0.8	0.5	-1.3	x	x
COc1ccc(/C=C/C(=O)NC(=S)Nc2ccccn2)cc1	9.2	4.7	2.4	1.5	2.8	-0.2	x	x
COc1ccccc1C(=O)NC(=S)Nc1cccnc1Cl	5.0	8.1*	2.1	1.2	-4.0	1.2*	1.7	19.5*
CC(=O)c1cccc(NC(=S)NC(=O)c2ccc(Cl)cc2)c1	8.6	0.9	7.6	1.0	2.3	-1.0	x	x
Cc1ccc(Nc2nc(N)c3ccccc3n2)cc1Cl	11.5*	11.5*	1.2	3.0	0.4	3.6*	2.2	14.9*
COC(=O)c1ccc(C(=O)N2CCCC(N3CCN(c4ccccc4)CC3)C2)nc1 (stereo not given)	-0.2	1.2	-0.4	0.6	1.3	-1.1	x	x
CC(C)CC1(C)NC(=O)N(CC(=O)N2C(C)CCCC2C)C1=O (stereo not given)	-0.6	-0.9	-0.7	0.2	0.1	-0.1	x	x
Cc1cc(C)cc(Cn2cc(CN3CC(N4CCN(C)CC4)CS3(=O)=O)nn2)c1 (stereo not given)	0.2	1.5	-2.5	0.3	x	-1.4	x	x
Cc1cc(NC(=O)c2cc(CC(C)C)on2)no1	6.5	1.7	2.8	1.0	-0.3	-0.4	x	x
Cc1ccc2c(c1)Oc1ccc(NC(=O)CCl)cc1C(=O)N2	-12.5	-5.9	-7.0	-4.0	-3.6	-1.4	x	x
COc1c(Cl)cnn(-c2cccc(C)c2)c1=O	0.3	-0.6	-1.2	0.1	1.4	-0.5	x	x
CCOC(=O)N=Nc1c(O)n(C)c2ccccc12	5.4	7.3*	0.7	-0.3	-0.5	-0.5	-0.1	2.4
O=C(C1CCOCC1)N1CCCC(N2CCN(c3ccc(F)cc3)CC2)C1 (stereo not given)	1.1	-0.9	-1.6	-0.4	1.0	-1.0	x	x
O=C(Cn1cc(SCc2ccccc2Cl)c2ccccc21)N1CCOCC1	5.7	11.0*	3.0	1.4	-1.0	-0.7	0.5	4.7
COc1cc(OC)cc(-c2nc(-c3ccc(Br)cc3)no2)c1	0.1	2.1	1.0	-0.2	1.1	-1.1	x	x

Assay outcomes: PubChem BioAssay, The Scripps Research Institute Molecular Screening Center
